Screens as filed in PubChem.
HCMV antiviral – blocks human cytomegalovirus replication; HFF cells, HCMV-luciferase reporter, 72 h; active compounds read low; activity change, negative = inhibition, % at 57.5 µM; 410,000 tested, 4.5% active; in the data active means activity change below about -60%; inconclusive means no clear call, values can overlap the other calls; inactive means above about -39%
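After 16 h attachment at 37C, HFF cells received test compound and HCMV-luciferase (1 PFU/cell); reporter luminescence read 72 h later, data normalized against buffer-only and known inhibitor Salinomycin.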
Vaccinia mCherry – vaccinia inhibition (mCherry reporter) | Vaccinia virus mCherry reporter infection, fluorescence | Potency, µM (series often up to 36.5 µM), most hits filed as inhibitors | 310,000 tested, 0.63% active | AID 720579; calls by dose curve; tested in A549 cells; further: nearly all actives have a fitted effect of over 35% in size
HCV inh – inhibitors of hepatitis C virus infection | Huh7.5.1 HCVcc-Cre infection, luciferase reporter, 44 h | Potency, µM (top dose mostly 41.8 µM), usual class: inhibitors | 340,000 tested, 3.4% active; active means well fitted inhibition curve with a large enough effect; inconclusive means small, poorly fitted or top-dose-only effect, or another doubt; inactive means no such curve, though single readings can be large or run the other way
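Compounds are dispensed onto cells plated 4 h earlier at 1,000 per well, with HCVcc-Cre virus (about 0.5 moi) added next. Following 44 h of culture, luminescent signal is measured for 15 sec after 15 min with substrate at room temperature.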
FMDV antiviral – foot and mouth disease virus antiviral activity | 410,000 tested, 1.2% active | FMDV antiviral cell-based qHTS | Potency, µM (series often up to 57.9 µM), most hits filed as inhibitors; calls by dose curve; tested in HEK293T cells; further: read-out not given here; nearly all actives have a fitted effect of over 45% in size
VACV Venus inh – inhibitors of vaccinia virus (Venus reporter). Vaccinia virus Venus reporter expression, fluorescence. Potency, µM (series often up to 36.5 µM), most hits filed as inhibitors. 330,000 tested, 0.46% active; calls by dose curve; tested in A549 cells; further: nearly all actives have a fitted effect of over 30% in size
Hits are given with their value; [ ] = dose if it differs, or a comment. Compounds with a hit are over-represented: about 7.3% of the library has one in this group of screens.

How did O=C(c1ccccc1)n1c2ccccc2c(=O)n1-c1ccccc1CCl do in these assays?
Vaccinia mCherry: inactive; FMDV antiviral: inactive; VACV Venus inh: inactive

Results for Cc1noc(C)c1C(=O)Nc1nnc(CC(C)C)s1 ?
HCMV antiviral: inactive; Vaccinia mCherry: inactive; HCV inh: inactive; FMDV antiviral: inactive; VACV Venus inh: inactive

What do the screens show for `Cc1cnc(-n2ncc(C(=O)NCc3ccncc3)c2C2CC2)nc1-c1cccs1`?
Vaccinia mCherry: inconclusive; FMDV antiviral: inactive; VACV Venus inh: inactive

Results for Cc1ccc(C#N)c(SCc2nnc(-c3ccc(Cl)cc3)o2)n1 ?
HCMV antiviral: -91; Vaccinia mCherry: inactive; HCV inh: inactive; FMDV antiviral: 20µM; VACV Venus inh: inactive

How did CCc1c(C)c(C#N)c2nc3ccccc3n2c1Nc1cccc(C(F)(F)F)c1 do in these assays?
HCMV antiviral: inactive; Vaccinia mCherry: inactive; FMDV antiviral: inactive; VACV Venus inh: inactive

How did N/C(=N\OC(=O)c1ccc(Cl)cc1Cl)c1ccccn1 do in these assays?
HCMV antiviral: -61; HCV inh: inactive; FMDV antiviral: inactive

Results for Cn1c(NCc2ccc3occc3c2)nc2cc(-c3ccc(F)cc3)sc2c1=O ?
HCMV antiviral: inconclusive; Vaccinia mCherry: inactive; FMDV antiviral: inactive; VACV Venus inh: inactive

What do the screens show for `COc1ccc(OC)c(-n2c(=O)c3ccccc3c3ccccc3c2=O)c1`?
HCMV antiviral: inactive; Vaccinia mCherry: inactive; HCV inh: inactive; FMDV antiviral: 25.1µM; VACV Venus inh: inactive

How did COc1ccc(NC(=O)c2cccc(S(=O)(=O)Nc3ccc(Br)cc3)c2)cn1 do in these assays?
HCMV antiviral: -90; Vaccinia mCherry: inconclusive; HCV inh: inconclusive; FMDV antiviral: inactive; VACV Venus inh: inconclusive

What do the screens show for `CCOc1ccc(C(c2c(O)cc(C)n(Cc3ccco3)c2=O)N2CCN(C)CC2)cc1` (centres undefined)?
HCMV antiviral: inactive; Vaccinia mCherry: inactive; FMDV antiviral: inactive; VACV Venus inh: inactive

What do the screens show for `O=C(C1CCC(Cn2c(=S)[nH]c3ccccc3c2=O)CC1)N1CCN(c2ccccn2)CC1` (centres undefined)?
HCMV antiviral: -91; Vaccinia mCherry: inactive; HCV inh: 13µM; FMDV antiviral: 22µM; VACV Venus inh: inactive

How did COc1ccc(NS(=O)(=O)c2cccc(NC(=O)c3ccc(Cl)nc3)c2)cc1 do in these assays?
HCMV antiviral: -89; Vaccinia mCherry: inactive; HCV inh: 2.8µM; FMDV antiviral: 32µM; VACV Venus inh: inconclusive

Results for COCCCOc1cc(NCc2ccccc2)c2ncn(C(C)C)c2c1 ?
HCMV antiviral: inactive; Vaccinia mCherry: inactive; HCV inh: inconclusive; FMDV antiviral: inactive; VACV Venus inh: inactive

How did O=C(CN1C(=O)/C(=C/c2ccccc2)Sc2ccccc21)NCCCN1CCOCC1 do in these assays?
HCMV antiviral: -62; HCV inh: inactive; FMDV antiviral: inactive

What do the screens show for `C#CCOCCOCCOCCNc1nc(N2CCN(C(=O)CCCCCCCCCCNC(=O)[C@H](CO)n3cc(CCCSC)nn3)CC2)nc(N2CCN(C(=O)CCCCCCCCCCNC(=O)[C@H](CCCN=C(N)N)n3cc(C[C@@H](C)CC)nn3)CC2)n1`?
Vaccinia mCherry: inactive; HCV inh: inconclusive; FMDV antiviral: inconclusive; VACV Venus inh: 11µM

Results for CN(C)S(=O)(=O)c1cccc(NC(=O)COc2ccccc2C(=O)NCc2ccccc2)c1 ?
HCMV antiviral: inactive; Vaccinia mCherry: inactive; HCV inh: inactive; FMDV antiviral: inconclusive; VACV Venus inh: inactive

What do the screens show for `O=C([C@@H]1C[C@@H](Sc2nc3ccccc3[nH]2)CN1Cc1ccc(Cl)cc1)N1CCN(c2ccccc2F)CC1`?
Vaccinia mCherry: inactive; FMDV antiviral: inactive; VACV Venus inh: inactive

What do the screens show for `CCc1nnc(NC(=O)CSc2ccc(-c3nc4ccccc4[nH]3)cn2)s1`?
HCMV antiviral: -94; Vaccinia mCherry: inconclusive; HCV inh: inactive; VACV Venus inh: inactive

How did O=C(c1ccco1)N1CCN(C23CC4CC(CC(C4)C2)C3)CC1 do in these assays?
HCMV antiviral: inactive; Vaccinia mCherry: inactive; HCV inh: inactive; FMDV antiviral: inactive; VACV Venus inh: inactive

How did CCCCN(C)CCCNC(=O)c1cc(Nc2ccc(OC)c(OC)c2)nc2ccccc12 do in these assays?
HCMV antiviral: inactive; HCV inh: inconclusive; FMDV antiviral: inconclusive

What do the screens show for `COCCCNc1oc(/C=C/c2cc(OC)c(OC)c(OC)c2)nc1C#N`?
HCMV antiviral: inactive; Vaccinia mCherry: inactive; FMDV antiviral: inactive; VACV Venus inh: inactive

What do the screens show for `CCN1C(=O)[C@@H]2[C@@H](c3ccc(-c4ccc(Cl)c(Cl)c4)c(OC)c3)N3CCC[C@@]3(C(=O)OC)[C@@H]2C1=O`?
HCMV antiviral: inactive; Vaccinia mCherry: inactive; HCV inh: 10µM; FMDV antiviral: inactive; VACV Venus inh: inconclusive

What do the screens show for `COC(=O)c1[nH]c2cc(OC)c(OC)cc2c1/C=N/Nc1ccccc1`?
HCMV antiviral: inactive; HCV inh: 10µM; FMDV antiviral: inactive

What do the screens show for `Cc1ccc(C(=O)OCc2cc(=O)n3nc(CC(C)C)sc3n2)cc1`?
HCMV antiviral: inactive; Vaccinia mCherry: inactive; FMDV antiviral: inactive; VACV Venus inh: inactive

Results for COc1cc2cnc(-c3ccccc3)cc2cc1OC ?
HCMV antiviral: inactive; Vaccinia mCherry: inactive; HCV inh: 22.4µM; FMDV antiviral: inactive; VACV Venus inh: inactive

How did O=C(CCl)N(CCc1ccccc1)CCc1ccccc1 do in these assays?
HCMV antiviral: -99.5; Vaccinia mCherry: inactive; HCV inh: inconclusive; FMDV antiviral: 28.2µM; VACV Venus inh: inactive

How did CCCCCn1c(=O)[nH]c2cc(C(=O)NCCCN3CCCCC3)ccc2c1=O do in these assays?
HCMV antiviral: inactive; HCV inh: 10µM; FMDV antiviral: inactive

How did CN(C)S(=O)(=O)c1cccc(NC(=O)C2CCCN(C(=O)c3ccc(Cl)cc3)C2)c1 (centres undefined) do in these assays?
HCMV antiviral: inactive; Vaccinia mCherry: inactive; FMDV antiviral: inconclusive; VACV Venus inh: inactive

What do the screens show for `CN(C)c1ccc(CNc2nc3cc(-c4ccc(F)cc4)sc3c(=O)n2C)cc1`?
HCMV antiviral: -86; Vaccinia mCherry: inactive; FMDV antiviral: inactive; VACV Venus inh: inactive

What do the screens show for `COC(=O)C1(O)CC(c2ccccc2)C(C(=O)c2ccccc2)N1c1ccc(Br)cc1` (centres undefined)?
HCMV antiviral: inactive

Results for CCN(Cc1ccccc1)C(=O)CSc1nc(C)cc(C)c1C#N ?
HCMV antiviral: inconclusive; Vaccinia mCherry: inactive; HCV inh: 10µM; FMDV antiviral: inactive; VACV Venus inh: inactive

How did COc1ccc(/C=C/CN2CCC(CO)(Cc3ccccc3Cl)CC2)cc1 do in these assays?
HCMV antiviral: -70; Vaccinia mCherry: inactive; HCV inh: inconclusive; FMDV antiviral: inactive; VACV Venus inh: inactive

How did Cc1ccc2scc(N3CCCCC3C)c(=O)c2c1 (centres undefined) do in these assays?
HCMV antiviral: inactive; Vaccinia mCherry: inactive; FMDV antiviral: inactive; VACV Venus inh: inactive

How did CCOC(=O)C1CC(c2ccccc2)=NN1c1ccccc1 (centres undefined) do in these assays?
HCMV antiviral: inactive; Vaccinia mCherry: inconclusive; FMDV antiviral: inactive; VACV Venus inh: inactive

What do the screens show for `Cc1ccc(N2CCN(C(C(=O)Nc3c(C)cccc3C)c3ccccc3OC(F)(F)F)CC2)cc1` (centres undefined)?
HCMV antiviral: inactive; Vaccinia mCherry: inconclusive; FMDV antiviral: inactive; VACV Venus inh: inactive

What do the screens show for `CCCCOc1ccc(C2C(=O)N(C3CCCCC3)CC(=O)N2CCCC)cc1` (centres undefined)?
HCMV antiviral: inactive; Vaccinia mCherry: inactive; FMDV antiviral: inactive; VACV Venus inh: inactive
